These results are taken from PubChem BioAssay (NCI).

About 79,000 compounds went through this panel and 15% of them were active in at least one assay; those are over-represented in the sample as a whole. The source made the active and inactive calls. Rule as the data show it: active = growth inhibition above about 70%; inactive = the rest.

One assay in a line: NCI Yeast Anticancer Drug Screen. Data for the rad50 strain (AID 155).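 Also: 0% = growth of vehicle-only cultures of the same strain.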 The following applies: S. cerevisiae rad50 strain growth inhibition; at 5.0 µM (retest, dose inferred, filed as 0.5); hits give high values. In outline: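 Inhibition values express reduced yeast growth in compound-treated cultures relative to vehicle-treated controls.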
Turning to `CC1CCN(CCOC(=O)C(c2ccccc2)C2C=CCCC2)C1C` (stereo not given), the growth inhibition was 16% (inactive).
For the compound `CC(CCCN(C)Cc1ccccc1)Nc1ccnc2cc(Cl)ccc12` (stereo not given), the growth inhibition was 88% (active).
As for `O=C(/C(Cl)=N/O)c1ccccc1`, the growth inhibition was 80% (active).
The same measure, in the same setting: the figure for `CN(C)C1C[C@@H](O[Si](C)(C)C(C)(C)C)C=C1S(=O)(=O)c1ccccc1` (stereo not given in full) is -16% (inactive).
On the same count and under the same terms, then `Nc1nnc(Cc2ccc(Br)cc2)o1`, with -8% (inactive); and `CSc1nc(C)cc(SCc2ccc(Cl)cc2Cl)n1`, with -3% (inactive); and `CC[N](CC)[Ge]([CH2]C)[CH2]C.CC[N](CC)[Ge]([CH2]C)[CH2]C`, with 34% (inactive).
For the compound `Cc1c(-c2ccccc2)ccnc1/C=N/NC(=S)Nc1ccc(N(C)C)cc1`, the growth inhibition is 48% (inactive).
Turning to `Cc1cc(C)nc(NS(=O)(=O)c2ccc(Nc3c4ccccc4nc4c(C(=O)NC(CO)(CO)CO)cccc34)cc2)n1`, the growth inhibition was -11% (inactive).
Still for that read-out and setting: then `CCCC(CCC)NCCOC(=O)C(CC)c1ccccc1` (stereo not given), with 3% (inactive); and `OCCc1ccc(-n2cnc3c(Nc4ccc(Cl)cc4)ncnc32)cc1`, with -3% (inactive).
On to `Cc1cccc(N2C(=O)c3ccccc3C2(c2ccccc2)N2CCCCC2)c1` (stereo not given), for which the growth inhibition is -1% (inactive).
The same measure, in the same setting: then `CCCCN(CCO)CCNc1ccc(C)c2sc3ccccc3c(=O)c12`, with 17% (inactive); and `Cc1ccc(C)c(C(=O)CCN)c1`, with -2% (inactive).
With `O=C1C(C(O)(C(F)(F)Cl)C(F)(F)Cl)CCCC1C(O)(C(F)(F)Cl)C(F)(F)Cl` (stereo not given), the growth inhibition is 95% (active).
With `CC(C)c1cc2c(cc1O)C(O)C1(O)CCCC(C)(C)[C@H]1CC2` (stereo not given in full), the growth inhibition was -6% (inactive).
The same measure, in the same setting: then `CN(C)[C@@H]1C(=O)C(C(=O)NCNc2nc3n[nH]nc3c(=O)[nH]2)=C(O)[C@@]2(O)C(=O)C3=C(O)c4c(O)cccc4[C@@](C)(O)[C@H]3C[C@@H]12`, with -1% (inactive); and `CCOC(=O)c1csc(=S)[nH]1`, with 2% (inactive); and `CC(=O)[O-].O=C(N/N=C/c1ccccc1[O-])c1ccccc1.[Zn+2]`, with -3% (inactive).
As for `Clc1ccc(C(CCOc2ccccc2Br)Cn2ccnc2)c(Cl)c1` (stereo not given), the growth inhibition was 89% (active).
Same read-out and setting: then `CCCC(C)C/C(C)=C\C(C)(C)C1CC(=O)N(CC)C1=O` (stereo not given), with -3% (inactive); and `CSC(SC)=C1C(=O)NC(Cc2ccccc2)C1=O` (stereo not given), with 6% (inactive); and `CCCCCCSc1nc2ccc(N=Cc3ccccc3O)cc2s1`, with 90% (active).
As for `Cc1cc(C(=O)O)c(C)c2c1sc1ccccc12`, the growth inhibition was 6% (inactive).
Take `O=C(Nc1ccc(Cl)cc1)Nc1nnc2nc(C(C(=O)/C=C/c3ccccc3)c3nc4nnc(NC(=O)Nc5ccc(Cl)cc5)n4[nH]c3=O)c(=O)[nH]n12`: the growth inhibition was -8% (inactive).
With `O=c1c(SSc2coc3ccccc3c2=O)coc2ccccc12`, the growth inhibition was 22% (inactive).
With `C[n+]1c(/C=C/c2ccc(N3CCCC3)cc2)sc2ccccc21`, the growth inhibition was 76% (active).
Regarding `CCC(C(c1ccc(Cl)cc1)c1ccc(Cl)c(Cl)c1)[N+](=O)[O-]` (stereo not given), the growth inhibition was 4% (inactive).
Turning to `O=C1OC(C2OC(=O)C(=O)C2C(=O)c2ccc([N+](=O)[O-])cc2)C(C(=O)c2ccc([N+](=O)[O-])cc2)C1=O` (stereo not given), the growth inhibition was 5% (inactive).
On to `O=[N+]([O-])c1ccc(O)c(C2CCCCC2)c1`, for which the growth inhibition is 72% (active).
For the compound `O=C1c2ccccc2C(=O)N1/N=C\c1ccccc1[N+](=O)[O-]`, the growth inhibition is 1% (inactive).
Consider `CC(C)(C)C(=O)CC(=O)C(F)(F)C(F)(F)C(F)(F)F.CC(C)(C)C(=O)CC(=O)C(F)(F)C(F)(F)C(F)(F)F.CC(C)(C)C(=O)CC(=O)C(F)(F)C(F)(F)C(F)(F)F.[Gd]`, for which the growth inhibition is -7% (inactive).
Turning to `Oc1ccc(N=Nc2ccccc2)cc1`, the growth inhibition was 13% (inactive).
Turning to `Cc1cc(NC(=S)SCc2ccc(F)cc2)ccc1Br`, the growth inhibition was 49% (inactive).
On the same count and under the same terms, the figure for `OC(CN1CCc2ccccc2C1)c1ccc2ccccc2c1` (stereo not given) is 23% (inactive).
On the same count and under the same terms, then `O=C1C=C/C(=C(/c2ccc(O)c(O)c2)c2ccccc2S(=O)(=O)O)C=C1O`, with 1% (inactive).
In the case of `Cc1cc(N)c2cc(NC(=O)Nc3ccc4nc(C)cc(N)c4c3)ccc2n1`, the growth inhibition was 100% (active).
`CC(=O)N/N=C1/CC[C@@]2(C)C(=CC[C@H]3C4CCC(C(C)CCCC(C)C)[C@@]4(C)CCC32)C1(C)C` (stereo not given in full): the growth inhibition was -23% (inactive).
As for `Cc1ncn(-c2ccccc2O)c1C`, the growth inhibition was -3% (inactive).
Take `Oc1ccc(-c2nnc(-c3ccccc3)nn2)cc1`: the growth inhibition was -154% (inactive).

Still in this assay, the particulars now being: S. cerevisiae rad50 strain growth inhibition; at 50.0 µM (retest, dose inferred, filed as 5.0); hits give high values.
As for `CC1CCN(CCOC(=O)C(c2ccccc2)C2C=CCCC2)C1C` (stereo not given), the growth inhibition is 59% (inactive).
As to `CC(CCCN(C)Cc1ccccc1)Nc1ccnc2cc(Cl)ccc12` (stereo not given), the growth inhibition is 99% (active).
As to `O=C(/C(Cl)=N/O)c1ccccc1`, the growth inhibition was 99% (active).
For `CN(C)C1C[C@@H](O[Si](C)(C)C(C)(C)C)C=C1S(=O)(=O)c1ccccc1` (stereo not given in full), the growth inhibition was 100% (active).
Consider `Nc1nnc(Cc2ccc(Br)cc2)o1`, for which the growth inhibition was 0% (inactive).
As for `CSc1nc(C)cc(SCc2ccc(Cl)cc2Cl)n1`, the growth inhibition was 4% (inactive).
With `CC[N](CC)[Ge]([CH2]C)[CH2]C.CC[N](CC)[Ge]([CH2]C)[CH2]C`, the growth inhibition is 98% (active).
As for `Cc1c(-c2ccccc2)ccnc1/C=N/NC(=S)Nc1ccc(N(C)C)cc1`, the growth inhibition is 94% (active).
On to `Cc1cc(C)nc(NS(=O)(=O)c2ccc(Nc3c4ccccc4nc4c(C(=O)NC(CO)(CO)CO)cccc34)cc2)n1`, for which the growth inhibition was 26% (inactive).
For `CCCC(CCC)NCCOC(=O)C(CC)c1ccccc1` (stereo not given), the growth inhibition is 42% (inactive).
The same measure, in the same setting: the figure for `OCCc1ccc(-n2cnc3c(Nc4ccc(Cl)cc4)ncnc32)cc1` is 95% (active); for `Cc1cccc(N2C(=O)c3ccccc3C2(c2ccccc2)N2CCCCC2)c1` (stereo not given) it is -5% (inactive).
With `CCCCN(CCO)CCNc1ccc(C)c2sc3ccccc3c(=O)c12`, the growth inhibition is 99% (active).
Consider `Cc1ccc(C)c(C(=O)CCN)c1`, for which the growth inhibition was 5% (inactive).
On to `O=C1C(C(O)(C(F)(F)Cl)C(F)(F)Cl)CCCC1C(O)(C(F)(F)Cl)C(F)(F)Cl` (stereo not given), for which the growth inhibition was 99% (active).
Turning to `CC(C)c1cc2c(cc1O)C(O)C1(O)CCCC(C)(C)[C@H]1CC2` (stereo not given in full), the growth inhibition is 99% (active).
Turning to `CN(C)[C@@H]1C(=O)C(C(=O)NCNc2nc3n[nH]nc3c(=O)[nH]2)=C(O)[C@@]2(O)C(=O)C3=C(O)c4c(O)cccc4[C@@](C)(O)[C@H]3C[C@@H]12`, the growth inhibition is 9% (inactive).
Take `CCOC(=O)c1csc(=S)[nH]1`: the growth inhibition is 83% (active).
On to `CC(=O)[O-].O=C(N/N=C/c1ccccc1[O-])c1ccccc1.[Zn+2]`, for which the growth inhibition is 61% (inactive).
For `Clc1ccc(C(CCOc2ccccc2Br)Cn2ccnc2)c(Cl)c1` (stereo not given), the growth inhibition was 98% (active).
For the compound `CCCC(C)C/C(C)=C\C(C)(C)C1CC(=O)N(CC)C1=O` (stereo not given), the growth inhibition is 90% (active).
For the compound `CSC(SC)=C1C(=O)NC(Cc2ccccc2)C1=O` (stereo not given), the growth inhibition is 50% (inactive).
On to `CCCCCCSc1nc2ccc(N=Cc3ccccc3O)cc2s1`, for which the growth inhibition was 89% (active).
`Cc1cc(C(=O)O)c(C)c2c1sc1ccccc12`: the growth inhibition was 87% (active).
For the compound `O=C(Nc1ccc(Cl)cc1)Nc1nnc2nc(C(C(=O)/C=C/c3ccccc3)c3nc4nnc(NC(=O)Nc5ccc(Cl)cc5)n4[nH]c3=O)c(=O)[nH]n12`, the growth inhibition is 11% (inactive).
`O=c1c(SSc2coc3ccccc3c2=O)coc2ccccc12`: the growth inhibition was 99% (active).
Turning to `C[n+]1c(/C=C/c2ccc(N3CCCC3)cc2)sc2ccccc21`, the growth inhibition is 98% (active).
On the same count and under the same terms, the figure for `CCC(C(c1ccc(Cl)cc1)c1ccc(Cl)c(Cl)c1)[N+](=O)[O-]` (stereo not given) is 12% (inactive); for `O=C1OC(C2OC(=O)C(=O)C2C(=O)c2ccc([N+](=O)[O-])cc2)C(C(=O)c2ccc([N+](=O)[O-])cc2)C1=O` (stereo not given) it is 57% (inactive).
On to `O=[N+]([O-])c1ccc(O)c(C2CCCCC2)c1`, for which the growth inhibition was 98% (active).
For `O=C1c2ccccc2C(=O)N1/N=C\c1ccccc1[N+](=O)[O-]`, the growth inhibition is 75% (active).
`CC(C)(C)C(=O)CC(=O)C(F)(F)C(F)(F)C(F)(F)F.CC(C)(C)C(=O)CC(=O)C(F)(F)C(F)(F)C(F)(F)F.CC(C)(C)C(=O)CC(=O)C(F)(F)C(F)(F)C(F)(F)F.[Gd]`: the growth inhibition is 79% (active).
`Oc1ccc(N=Nc2ccccc2)cc1`: the growth inhibition was 97% (active).
With `Cc1cc(NC(=S)SCc2ccc(F)cc2)ccc1Br`, the growth inhibition was 99% (active).
As to `OC(CN1CCc2ccccc2C1)c1ccc2ccccc2c1` (stereo not given), the growth inhibition is 64% (inactive).
As to `O=C1C=C/C(=C(/c2ccc(O)c(O)c2)c2ccccc2S(=O)(=O)O)C=C1O`, the growth inhibition is 0% (inactive).
For the compound `Cc1cc(N)c2cc(NC(=O)Nc3ccc4nc(C)cc(N)c4c3)ccc2n1`, the growth inhibition was 100% (active).
On the same count and under the same terms, the figure for `CC(=O)N/N=C1/CC[C@@]2(C)C(=CC[C@H]3C4CCC(C(C)CCCC(C)C)[C@@]4(C)CCC32)C1(C)C` (stereo not given in full) is 79% (active); for `Cc1ncn(-c2ccccc2O)c1C` it is 7% (inactive).
Consider `Oc1ccc(-c2nnc(-c3ccccc3)nn2)cc1`, for which the growth inhibition is -160% (inactive).
